From PubChem
Vaccinia mCherry – vaccinia inhibition (mCherry reporter); AID 720579; 0.63% of 310,000 active; Vaccinia virus mCherry reporter infection, fluorescence; Potency, µM (doses to about 36.5 µM), most hits filed as inhibitors; calls by dose curve; tested in A549 cells; note: nearly all actives have a fitted effect of over 35% in size
HCV inh – inhibitors of hepatitis C virus infection. Huh7.5.1 HCVcc-Cre infection, luciferase reporter, 44 h. Potency, µM (top dose mostly 41.8 µM), hits mostly inhibitors. 3.4% of 340,000 active. AID 651820
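After 44 h co-culture of compound, cells and HCVcc-Cre (~0.5 moi), substrate is added for 15 min at room temperature and luciferase measured over 15 sec. Cells were seeded at 1,000/well and pre-cultured 4 h.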
VACV Venus inh – vaccinia inhibition (Venus reporter); 0.46% of 330,000 active; Vaccinia virus Venus reporter expression, fluorescence; AID 720580; Potency, µM (top dose mostly 36.5 µM), hits mostly inhibitors; calls by dose curve; tested in A549 cells; note: nearly all actives have a fitted effect of over 30% in size
HCV confirm – confirmation of hepatitis C virus inhibitors; shares compounds with HCV inh; HCVcc-Cre infectious virus cell assay, luciferase, inhibition; Potency, µM (top dose mostly 41.8 µM), hits mostly inhibitors; 78% of 640 active; AID 720575; note: nearly all actives have a fitted effect of over 80% in size
HCV cytotox – host cell cytotoxicity counter-screen for HCV inhibitors; shares compounds with HCV inh; HCV host cell line cytotoxicity counterscreen; Potency, µM (doses to about 41.8 µM), most hits filed as inhibitors; 22% of 640 active; AID 720576;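 note: 44 h compound exposure; nearly all actives have a fitted effect of over 55% in size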
Numbers stand for hits; – = inactive; ? = inconclusive; · = not tested or not shown; [ ] = remark or other dose. Most compounds without a hit are left out; they make up all but 3.3% or so of the library. Unless noted, calls come from the whole dose curve; as a rule, active = well fitted curve in the direction sought with a large enough effect; inconclusive = small, poorly fitted or top-dose-only effect, or another doubt; inactive = no such curve, though single readings can be large; an effect the other way counts as inactive or inconclusive.

SMILES	Vaccinia mCherry	HCV inh	VACV Venus inh	HCV confirm	HCV cytotox
CCOC(=O)C1=C(C)N=c2s/c(=C/c3ccco3)c(=O)n2C1c1cccc(OC)c1 (stereo not given)	·	?	–	?	–
CCCCc1ccc(NC(=O)Cn2nnc3sc4c(c3c2=O)CCC(C)C4)cc1 (stereo not given)	–	·	–	·	·
CCCCn1c2ccc(F)cc2c2nnc(SCCN(CC)CC)nc21	–	·	–	·	·
COc1cc(C)c(Cl)cc1S(=O)(=O)NCc1ccncc1	·	–	·	·	·
O=C1CN(C(=O)COC(=O)CCS(=O)(=O)c2ccccc2Cl)c2ccccc2N1	·	–	·	·	·
COc1ccc(NC(=O)COC(=O)c2c3c(nc4ccccc24)CCCC3)cc1Cl	?	4.47µM	?	4.99µM	31.5µM
Cc1ccc2occ(CC(=O)N(Cc3ccc(Cl)cc3)Cc3ccco3)c2c1	–	·	–	·	·
Cc1cc(Cl)ccc1-n1c(CCC(=O)O)ccc1-c1cccs1	–	·	–	·	·
Cc1ccc(Cn2ncc3c(N4CCN(CCc5ccccc5)CC4)ncnc32)cc1	–	5.01µM	–	11.2µM	25µM
Oc1c(N=Nc2ccccn2)ccc2ccccc12	?	2.51µM	?	17.7µM	?
CC1(C)N=C(N)N=C(N)N1c1cccc(CC(=O)Nc2ccccc2)c1	–	·	?	·	·
COc1ccc(NC(=O)CN(C)CC(=O)Nc2sc3c(c2C(N)=O)CCC3)cc1	–	?	–	·	·
COc1ccc(C(=O)NCCCN2CCOCC2)cc1OC	·	–	·	·	·
CCOc1ccc2c(C)nc(NC3=NC(C)(C)C=C(C)N3)nc2c1	–	5.01µM	?	7.05µM	?
COc1cc(OC)c(NC(=O)Nc2ccc(OC)c(OC)c2)cc1Cl	–	2.51µM	–	–	–
Cc1cccc(NC(=S)Nc2cccc(C)n2)n1	?	?	–	·	·
CCN(CC)CCNC(=O)c1ccc(NC(=O)c2cccc(S(=O)(=O)N3CCc4ccccc43)c2)cc1	?	?	–	·	·
Cc1ccc(S(=O)(=O)N2CCCCC2)cc1NC(=O)COc1ccccc1	–	?	–	·	·
CC1(C(=O)NCc2ccccc2)CCC(=O)N1CCc1c[nH]c2ccccc12 (stereo not given)	–	·	–	·	·
CC(=O)c1ccc(NS(=O)(=O)c2ccc3[nH]c4c(c3c2)CCCCCC4)cc1	–	·	–	·	·
Fc1cccc(NCc2ccccc2-c2nnc(-c3ccccc3Cl)o2)c1	–	·	–	·	·
Cn1cnc(S(=O)(=O)N2CCC(C(=O)Nc3ccc(OC(F)(F)F)cc3)CC2)c1	–	·	–	·	·
Cc1[nH]nc2c1-c1nc3ccccc3nc1C(C)(C)C2	·	5.62µM	·	7.91µM	?
COc1ccccc1N1CCN(C(=O)CSc2n[nH]c(-c3ccccc3Cl)n2)CC1	–	·	–	·	·
NC(=O)c1ccc2c(=O)n3c(-c4cccs4)csc3nc2c1	–	–	–	·	·
SMILES	Vaccinia mCherry	HCV inh	VACV Venus inh	HCV confirm	HCV cytotox
O=C(Nc1ccc2c(c1)Cc1ccccc1-2)c1cccnc1	·	6.31µM	·	–	–
NC(=S)NN=C1c2ccccc2-c2cc(Br)ccc21	?	?	?	6.28µM	–
COc1cc(C)ccc1N(CCCN1C(=O)c2cccc3cccc(c23)C1=O)C(=O)c1cccs1	–	5.62µM	–	12.5µM	–
CCOc1ccccc1C(=O)N1CCN(C(c2ccccc2)c2ccccc2)CC1	–	?	–	·	·
Cc1noc(C)c1S(=O)(=O)N(C)C[C@H]1Oc2ccc(NS(=O)(=O)c3ccc(F)cc3)cc2C(=O)N([C@H](C)CO)C[C@@H]1C	–	–	–	·	·
CC(C)(C)NC(=O)CN(C(=O)c1snc(C(=O)NC2CCCCC2)c1N)c1ccc(F)cc1	–	–	–	·	·
CCOc1ccccc1CNC(=O)c1cc2c(=O)n(Cc3ccco3)ccc2nc1C	–	·	–	·	·
CCCCCNC(=O)c1cn(CC)c2cc(N3CCN(C)CC3)c(F)cc2c1=O	?	?	?	14.1µM	–
COc1cc(OC)c(NC(=O)c2cccc(F)c2)cc1Cl	–	?	–	?	–
CCOC(=O)CNC(=O)CSc1ncnc2c1cnn2-c1ccc(Cl)cc1	–	–	–	·	·
COc1ccc(/C=N\NC(=O)c2ccc(-c3ccccc3)cc2)c(OC)c1OC	–	?	–	·	·
CCN(CC)S(=O)(=O)c1ccc(-c2nnc(SCC(C)=O)o2)cc1	·	–	·	·	·
COc1ccc(C)cc1NC(=O)CNC(=O)c1sc2ccccc2c1Cl	–	–	–	·	·
CC(C)CNC(=S)N(CCN(C)C)Cc1cc2cc3c(cc2[nH]c1=O)OCO3	–	4.47µM	–	–	–
Cc1ccc(/C=C2/Sc3ccc(C(=O)NCc4ccccn4)cc3NC2=O)cc1	·	–	·	·	·
CN(C)C(=O)NC1c2ccccc2-c2ccccc21	·	–	·	·	·
O=C(C1CC(=O)N(c2ccc(F)c(Cl)c2)C1)N1CCOCC1 (stereo not given)	–	·	–	·	·
O=C(Cn1c(SCc2ccc(F)cc2)nc2cccnc21)Nc1ccccc1F	–	·	–	·	·
Cn1ncc2c(NCCc3ccccc3)nc(Cl)nc21	–	?	–	25µM	–
COc1ccccc1NS(=O)(=O)c1cc(NC(=O)/C=C/c2cccs2)ccc1N1CCOCC1	–	?	–	19.9µM	–
Cn1c(=O)nc2n(-c3ccc(Cl)c(Cl)c3)c3cc(Cl)ccc3cc-2c1=O	–	·	–	·	·
O=C(OCCOc1cccc(Cl)c1)c1cc(S(=O)(=O)N2CCCCC2)ccc1N1CCOCC1	?	?	?	3.53µM	6.28µM
COc1ccc(N(C)C(=O)c2cc3c(s2)-c2ccccc2OC3)cc1	–	·	–	·	·
O=C(Cc1csc(Nc2nc(=S)[nH]c3ccccc23)n1)N1CCN(c2cccc(C(F)(F)F)c2)CC1	–	5.62µM	–	12.5µM	12.5µM
CC(C)(C)OC(=O)COc1cc(O)c2c(=O)cc(-c3ccccc3)oc2c1	·	?	·	28µM	–
SMILES	Vaccinia mCherry	HCV inh	VACV Venus inh	HCV confirm	HCV cytotox
C[N+]1(CC(=O)c2cccc([N+](=O)[O-])c2)CCOCC1	–	·	–	·	·
COc1ccc(/C=C/C(=O)Nc2cccc(S(=O)(=O)NC3=NCCCCC3)c2)cc1OC	·	6.31µM	·	19.9µM	?
CCOC(=O)c1sc(NC(=O)c2cccs2)cc1C	·	?	–	·	·
CCOC(=O)c1[nH]c2ccc(OCC)cc2c1NC(=O)CN1CCN(c2ccccc2)CC1	·	–	–	·	·
CS(=O)(=O)c1ccc(-c2cccc(NC(=O)c3ccc4c(c3)OCO4)c2)nn1	–	·	?	·	·
[O-][n+]1onc2c3cc(-c4ccccc4)nnc3ccc21	?	?	–	?	–
CCOC(=O)c1c(-c2cccs2)csc1NC(=O)CC(C)C	–	?	–	·	·
COc1ccc(CNC(=O)Nc2nc(C(N)Cc3ccc(Cl)cc3)cs2)cc1 (stereo not given)	–	·	–	·	·
C=CCc1ccc(OCCOc2cccc3ccc(C)nc23)c(OC)c1	·	8.91µM	·	12.5µM	–
COc1ccc(CCn2c(SCC(=O)Nc3cc(C)on3)nc3ccsc3c2=O)cc1OC	·	?	·	?	–
CCC(CC)C(=O)OCC(=O)Nc1ccc(S(=O)(=O)N2CCOCC2)cc1OC	·	–	·	·	·
CC(C)c1nnc(NC(=O)C2CCN(C(=O)C(C)(C)C)CC2)s1	–	·	–	·	·
COC(=O)c1ccc(COC(=O)c2ccc(CS(=O)(=O)c3ccc(C)cc3)cc2)cc1	–	–	–	·	·
CCN1CCN(CC(=O)N2N=C(c3cccs3)CC2c2ccc(OC)c(OC)c2)C(=O)C1=O (stereo not given)	–	–	–	·	·
CCOc1cc(-c2noc(-c3ccncc3)n2)cc(Br)c1OC	·	?	·	?	–
N#Cc1c(NC(=O)c2ccccc2)sc2c1CCCCC2	·	?	–	·	·
